GLP1R cytotox: cytotoxicity in counter-screen for GLP-1R inverse agonists | HEK293 cAMP-luciferase reporter cells, luminescence, 24 h | Potency, µM (titrated, usually from 38.3 µM), for the others: top-dose activity change, negative = inhibition, usual class: inhibitors | 410,000 tested, 0.13% active | AID 624418;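 also: loss of luciferase light is scored as toxicity; potency is read from the fitted curve at half-maximal effect; % is scaled to controls: 0 for no effect and ±100 for the full control effect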
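Compound-treated cells are incubated 24 hr at 37 deg C under 5% CO2 after a 12 hour attachment period, then luciferase detection reagent is added and luminescence is measured following 12 min at room temperature; lowered signal indicates toxicity.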
GLP1R inv ag: acts as inverse agonist at human GLP-1 receptor | P43220 | HEK293 GLP-1R CRE-luciferase, luminescence, 24 h; GLP-1R form is constitutively active | Potency, µM (series often up to 38.3 µM), without a hit: at the top dose activity change, negative = inhibition, hits mostly inhibitors | 410,000 tested, 1.6% active | AID 624417; also: potency is read from the fitted curve at half-maximal effect; % is scaled to controls: 0 for no effect and ±100 for the full control effect; nearly all actives have a fitted effect of over 55% in size
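Cells are plated, allowed 12 hours at 37 deg C, then treated with compounds for 24 hr before luciferase detection reagent is added and luminescence is read after 12 min at room temperature. The HEK293 line carries constitutively active GLP-1R with a cAMP-responsive reporter.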
TRHR agonist: TRH receptor (human) agonism; P34981; TRHR cells, calcium flux fluo-8, FDSS agonist mode; activation, % at 2 µM; 360,000 tested, 0.18% active; AID 493084; in the data active = activation above about 30%; also: 0% is about no effect
Target sequence (P34981 whole entry, looked up): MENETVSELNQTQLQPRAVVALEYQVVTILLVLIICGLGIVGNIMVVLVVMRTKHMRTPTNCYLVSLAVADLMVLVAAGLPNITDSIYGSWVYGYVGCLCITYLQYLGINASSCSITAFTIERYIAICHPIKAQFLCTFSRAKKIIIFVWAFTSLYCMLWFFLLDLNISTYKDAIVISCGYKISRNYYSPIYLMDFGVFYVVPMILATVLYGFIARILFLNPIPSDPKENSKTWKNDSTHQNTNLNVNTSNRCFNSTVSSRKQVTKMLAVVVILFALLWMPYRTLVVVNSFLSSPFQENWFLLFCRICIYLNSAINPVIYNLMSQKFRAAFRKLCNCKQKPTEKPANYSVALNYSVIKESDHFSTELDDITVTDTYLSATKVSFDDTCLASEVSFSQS
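Read-out: compound-evoked intracellular calcium rise in TRHR cells, fluo-8 dye, kinetic FDSS fluorescence at 1 s/cycle following a 10-cycle baseline. Cells cultured overnight before dye loading (30 min–1.5 h, RT).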
PTHR1 agonist: PTHR1 (human) receptor agonism; Q03431; HEK293 GP2 PTHR1 cells, GloSensor cAMP luminescence, 1 h; Potency, µM (series often up to 115 µM), inactives show top-dose activation, usual class: activators; 410,000 tested, 0.075% active; also: potency is read from the fitted curve at half-maximal effect; nearly all actives have a fitted effect of over 55% in size
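HEK-293-derived GP2 cells expressing PTHR1 and a GloSensor cAMP reporter, 3,000/well, plated overnight, given luciferin plus IBMX (each 0.5 mM as added) for 1 h at 37 °C, then compound for 1 h at 37 °C. Luminescence was read after 15 min at room temperature.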
GLP-1R agonist: activates the human GLP-1 receptor; 380,000 tested, 0.007% active; HEK293 GLP-1R CRE-luciferase, luminescence, 4-6 h; cells express a hypersensitive GLP-1R form; P43220; Potency, µM (highest dose often 45.6 µM), inactives show at the top dose activation, hits mostly activators; AID 624172; also: potency is read from the fitted curve at half-maximal effect; % of control where 0% means no effect
TRHR enhancer: allosterically enhances the human TRH receptor. TRHR cells, fluo-8 calcium fluorescence, EC20 TRH enhancement. enhancement, % at 2 µM. 360,000 tested, 0.66% active; in the data active = enhancement above about 30%; also: 0% is about no effect
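Enhancer read-out: after compound pinning and an initial kinetic agonist-mode read, an EC20 of TRH (10 nM final) was injected and fluo-8 calcium signal (Ex 480/Em 530) followed at 1 s/cycle for 100 cycles in TRHR-expressing cells.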
An asterisk follows results filed as active; i = inactive; ? = inconclusive; . = no result shown; [ ] = remark or other dose. Hits are enriched below; roughly 2.4% of the tested compounds scored in any of these assays. Unless noted, calls follow the shape of the dose curve; as a rule, active = well fitted curve in the direction sought with a large enough effect; inconclusive = small, poorly fitted or top-dose-only effect, or another doubt; inactive = no such curve, though single readings can be large; an effect the other way counts as inactive or inconclusive.

SMILES	GLP1R cytotox	GLP1R inv ag	TRHR agonist	PTHR1 agonist	GLP-1R agonist	TRHR enhancer
CCOC(=O)C1(Cc2cccc(Cl)c2)CCCN(C(=O)c2occc2C)C1 (stereo not given)	5%	11µM*	-1	-23%	3%	-5
NC(=O)C1CCN(c2nc(-c3ccccc3Br)cs2)CC1	.	.	0	-44%	13%	0
O=[N+]([O-])c1cc(C(F)(F)F)ccc1NCCc1c[nH]c2ccc(O)cc12	-12%	0%	0	-1%[57.5 µM]	12%	0
CC1CCc2nc(NC(=O)Nc3ccc4c(c3)OCO4)sc2C1 (stereo not given)	-7%	?	1	i	8%	13
Cc1ccc(NC(=O)C2CCCN2S(=O)(=O)c2ccc3nc(-c4ccccc4)[nH]c3c2)cc1C (stereo not given)	-29%	?	0	-76%	.	10
Cn1c(=O)c(=O)n(C)c2cc(S(=O)(=O)N3CCC(Cc4ccccc4)CC3)ccc21	-9%	-1%	-1	i	-2%	0
CC(C)(C)Cc1c(-c2ccc(F)cc2)nc2ccc(Cl)cn12	?	5.6µM*	.	-50%	-5%	.
O=C(NC1CCCC1)c1cc(COc2ccc3ncccc3c2)on1	-2%	-12%	0	-28%	4%	0
COc1ccc(NC(=O)NCCCCc2ccccc2)cc1	1%	6.3µM*	-1	i	1%	0
CCCCn1nnnc1SCC(=O)Nc1ccc(F)cc1	6%	-21%	-1	i	1%	-8
CCOC(=O)CC(=O)CSc1nc2c(sc(=S)n2-c2ccc(C)c(C)c2)c(=O)[nH]1	-19%	8.9µM*	0	-32%	5%	-8
COC(=O)Cc1c(C)c2ccc(OCC(=O)N3CCCC3)c(C)c2oc1=O	-18%	16%	1	i	1%	3
Cc1ccc(N/C=C(\[N+](=O)[O-])S(=O)(=O)c2ccccc2)cc1	-5%[7.66 µM]	-8%[7.66 µM]	0	-2%	0%	31*
COC(=O)C(C)(C)ONC(=O)Nc1ccccc1[N+](=O)[O-]	-5%	9%	0	i	13%	31*
CCOC(=O)c1sc(NC(=O)C2CC(=O)N(c3ccccc3C)C2)nc1C (stereo not given)	-3%	2%	0	i	16%	9
CCCCN(CC)CCNC(=O)C1CCN(c2nnc(C)c3c(C)n(-c4ccc(C)cc4)nc23)CC1	?	10µM*	0	-19%	.	3
Cc1cc(=O)[nH]c(N/N=C/c2ccc(-c3ccc(F)cc3)o2)n1	0%	19%	0	i	0%	-9
CCOC(=O)N1CCN(C(=O)c2cccc(S(=O)(=O)Nc3ccc(OC)cc3)c2)CC1	2%	13%	0	-16%	19%	3
Cc1cc(N2CCN(c3nnnn3-c3ccccc3)CC2)n2ncnc2n1	-5%	4%	1	i	-8%	-2
Cc1cc(OCC(=O)NCCCN(C)C)cc(C)c1Br	14%	2.8µM*	-1	-12%[57.5 µM]	0%	9
Cc1cc(C(=O)Cn2nnc3ccccc3c2=O)c(C)n1Cc1cccs1	-20%	?	-1	-91%	-18%	32*
O=S(=O)(c1ccccc1)N1CCC(O)(CSc2ccc(F)cc2)CC1	-2%[7.66 µM]	-23%[7.66 µM]	0	-27%	9%	2
CN1C2CCC1CC(NC(=O)CSCc1ccc(Cl)cc1Cl)C2 (stereo not given)	4%	7.1µM*	-1	i	6%	17
COc1ccccc1OCCCCN1CCN(C(c2ccccc2)c2ccccc2)CC1	?	4.5µM*	2	-39%	-4%	-4
CCOC(=O)C(NC(C)=O)C(=O)Nc1ccc(C(C)(C)C)cc1 (stereo not given)	1%	10%	-2	i	1%	-2
SMILES	GLP1R cytotox	GLP1R inv ag	TRHR agonist	PTHR1 agonist	GLP-1R agonist	TRHR enhancer
COc1cc(C(=O)NCCSc2c(C)[nH]c3ccccc23)cc(OC)c1OC	-11%	11%	0	-2%	.	2
COc1ccc(/C=N\NC(=O)c2ccccc2F)cc1COc1ccc(F)cc1F	?	?	0	-19%	?	2
COc1cccc(NC(=S)N2CCc3cc(OC)c(OC)cc3C2COc2ccc3c(C)cc(=O)oc3c2)c1 (stereo not given)	-11%	1%	5	i	-4%	-6
COc1ccc2c(c1)c1ncn(Cc3ccc(F)cc3)c(=O)c1n2C	9%	34%	0	-38%	3%	-2
COc1ccc(Cl)cc1NC(=O)CN(C)C(=O)c1sc2ccccc2c1Cl	-33%	5.6µM*	1	-17%	21%	-6
COc1ccccc1C(=O)NC(CCSC)C(=O)NNC(=O)C(C)Oc1ccccc1F (stereo not given)	-1%	-6%	0	i	6%	-5
Cn1cc(Br)c(C(=O)NN2C(=O)C3C(C2=O)C2C=CC3C23CC3)n1 (stereo not given)	-16%	6%	0	-16%	11%	0
CCN(CC)c1ccc(NC(=O)CN(C)Cc2cccs2)cc1	-2%	11µM*	-1	i	14%	-9
O=C(NCc1cccs1)C(Cc1ccccc1)n1cccc1 (stereo not given)	11%	?	0	i	11%	-9
CCN(CC)c1ccc2cc(C(=O)Nc3ccccn3)c(=O)oc2c1	190%	42%	37*	-17%[57.5 µM]	-7%	-8
CN(C)CCCNC(=O)c1ccc(-c2nc(-c3ccc(Cl)cc3)cs2)cc1	?	6.3µM*	0	i	-5%	-13
O=C(c1ccccc1)N(C(=O)c1ccccc1)N1CCCC1	-5%	10µM*	.	-1%	10%	.
CCN(C(=O)c1ccc(C(C)(C)C)cc1)c1nnc(Cn2nnc3ccccc32)s1	-17%	5µM*	0	-11%	-2%	-5
COC(=O)N/N=C/c1cn(CCCOc2ccccc2)c2ccccc12	7%	10µM*	0	-96%	4%	-4
Cc1ccc2c(NC(=O)c3ccc(Br)o3)cccc2n1	-3%	20%	0	-33%	9%	7

Screening data as filed in PubChem.
